Consider 40 sequences from the supplement of paper PMC6555819.

The subject of the assay is FXR:RXRa (NR concentration 270 nM, RXRa partner concentration 90 nM). Kind of assay: PBM binding z-score (relative to random genomic background probes); higher = stronger binding; sequences stand for … in GC…GCGATTGACAGCGTAGAATGAAGG
The method in brief: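 Regression normalization was applied to scanned fluorescence from custom Agilent 4×180K protein-binding microarrays. Before scanning, arrays were incubated 1 h with ligand-free nuclear receptor dimers, and binding was detected with antibodies against each partner (one per run). Binding z-scores use the random background probes as reference.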
In turn, CCTTGCGGGTCACGAGGTTATAGCACGACGAGCG returned a PBM binding z-score of 6.38.
In turn, TCGAGTAGGTTACCAATGGGGCTTTCAGCTTTCT came in with a PBM binding z-score of -0.0439.
For the sequence CGTCCAAGGACAAGGTCAGTGAAAGAGACTCGAA, the PBM binding z-score was determined as 1.56.
For ATCTCTAGGTAAGACTCAGTTCAGAGAAGAACGC, the PBM binding z-score is 0.455.
Under TCTTGTAGATCAACAGGAGGTTAAGAAAGATCGA stands 0.227; under CCAGACAGGTGAGAAGGTAACTCAACCTCGATTA, -0.191.
Consider CTACCAAGGTGAGCAAGGTCGTTGATTACTATTC, for which the PBM binding z-score was determined as 0.474.
In the case of AGTCAAAGTACACTAGGTAACGTAAGATTCAGCT, the PBM binding z-score is -0.108.
Under CGAACTAGGTCAGAAAAGGACAGTGAAGGATGAT stands 1.84; under TCATATAGGTAAATGCTAGCTGAAAGTCCGATCT, 0.654.
On to TTACTAAGGTGAGCTGAGGTCGTTGATCCAACTC, for which the PBM binding z-score was 2.26.
In turn, ACTAGCAGGCCAAGTTTGGGTTACTCAAACAAAG returned a PBM binding z-score of -0.336.
Under TTACCAAGGTGAGCTGAGGACGTTGATCCAACTC stands 1.1; under ATCTCTAGGTAAAAGTTCAATGAATCCCGAGGAT, 1.81.
Under GTACCAAGGTGAATGGGTCGTTGATGAGTAGGCG stands 0.456.
Under CAGCCTAGGTCAGGGCCAGTATCGGAGGAACGTT stands 1.55; under CAAACTAGGTCAGGAGGTCAAAGTCCGCTTCCCG, 5.51; under TAGCCTAGGTCATTCGGGCCAGTATAGTGTCGGC, 4.65.
ACAGACAGGCGAGTGAAGGTAACTCAGCTGGACG showed a PBM binding z-score of 0.222.
Under GGAACCAGGGCATTCGAGTTGATAGCATGGCGAT stands 1.3.
Sequence ATATGTAGGTTATCGGGTCAGTCAGTTTGCGCAT registered a PBM binding z-score of 2.15.
As for CCTTACGGGTCACTGACAGGTTATATCATTTGGA, the PBM binding z-score was found to be 5.35.
Regarding GCTCGGAGGACAAGGTCAAAGCTTTGTCCGTAGA, the PBM binding z-score was found to be 4.6.
GCTAGTTGGTCAGTAAAAGGCCACACACCGGTCG gave a PBM binding z-score of -0.0469.
For CCTTACGGGTCACTGACCGGTTATAGCATTTGGA, the PBM binding z-score worked out at 5.3.
In turn, CCTACTGGGCCACGAAGGGTCATTGATTCAGTGA yielded a PBM binding z-score of 2.42.
Under AGAATGAGGGCACGCTGAGTTGATAGCAGAGTAG stands 1.27; under GCTAACAGGCCATTTGGGTCACTCAATGACGGGC, 0.418.
TCGAGTAGGTTAGCGGCATTCAGAATGGCGTCGA gave a PBM binding z-score of -0.731.
Under TATACAGGGTTAAAGGCCAGAGTACGAATGTCGA stands 2.5; under CGAACTAGGTCTTCCAGGACAGTGAATACATTGA, 0.011.
The sequence TTACCAAGGTGAGCTGAAGTCGTTGATCCAACTC had a PBM binding z-score of -0.293.
Under CGTGCAAGGTCAAGGTCAGTGAAAGAGACTCGAA stands 7.71; under CCGAGTAGGTTATGGGGCAATCAGGCAACGGTGA, 0.219; under GCAGACGGGTGAAACGCAGGTAACTCAGGGTGGC, -0.349.
TATAGAGGGTCAAAGGCCAGAGTACGAATGTCGA registered a PBM binding z-score of 6.65.
Consider GATACAGGGTCAGCTATAGGCCAGAGTATGGAAA, for which the PBM binding z-score was 4.11.
Under ATCTCTAGGTAAGACTCAGTTCAGGGAAGAACGC stands 0.579; under AATACAGGGTCATCGTAGGCCTGAGTACGCACAG, 7.54.
In turn, TCTTGTAGATCACAGGTTAAGAAAGCCGAAGCCT had a PBM binding z-score of 0.701.
